ERa SRC1 pot: enhancers of ERα–SRC-1 coactivator binding, primary screen, biochemical, TR-FRET, ERα LBD, low estradiol; TR-FRET ERalpha-LBD/SRC-Cy5 coactivator binding, 2 h; 100 = basal binding, no effect; coactivator binding (% of control), % at 25.6 µM; 86,000 tested, 1.3% active; in the data active = activity above about 200%;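 also: binding measured in presence of low estradiol as agonist stimulus; 0% = peptide alone without receptor and 100% = receptor with peptide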
Calb biofilm kill: clotrimazole potentiators killing Candida biofilms, primary screen, with clotrimazole, Alamar Blue; C. albicans biofilm + clotrimazole; inhibition, % at 6 µM; 85,000 tested, 0.14% active; AID 834, 2007;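 active = inhibition above 20%; inactive = inhibition below 20%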;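 also: preformed 24 hr biofilms exposed to compound for 48 hr; 0% = biofilm without compound and 100% = blank killed by clotrimazole plus chlorhexidine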
ERb SRC1 inh: inhibitors of ERβ-SRC1 coactivator interaction, primary screen, biochemical, TR-FRET, ERβ LBD, SRC-1 peptide; Estrogen receptor beta (Homo sapiens), Q92731; TR-FRET ER-beta LBD / SRC1-Cy5 peptide binding; receptor agonist-loaded with 1 µM estradiol; inhibition, % at 25.6 µM; 86,000 tested, 1.3% active; AID 633, 2007;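 active = compounds whose percent inhibition of the receptor-coactivator binding signal exceeds about 50% in the single-dose screen, limit read from the data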;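 also: 0% = receptor plus peptide wells without compound and 100% = peptide-only wells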
ERa coact inh: ERα–SRC-1 coactivator interaction inhibitors, primary screen, biochemical, TR-FRET, ERα LBD, estradiol-bound; Estrogen receptor (Homo sapiens), P03372; inhibition, % at 25.6 µM; TR-FRET ER-alpha LBD / SRC-1 peptide; 86,000 tested, 1.7% active; in the data active = inhibition above about 50%;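 also: 0% = receptor plus peptide control and 100% = peptide only without receptor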
Smad3 FoxH1 inh: Smad3/FoxH1 peptide binding inhibitors, primary screen, biochemical, TR-FRET | AID 630, 2007 | TR-FRET Smad3/Dy647-FoxH1 peptide binding, europium anti-His | Mothers against decapentaplegic homolog 3 (Homo sapiens), P84022 | 88,000 tested, 0.29% active | inhibition, % at 25 µM;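 active = compounds that reduce the energy-transfer binding signal between the protein and its labelled peptide by more than half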;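 also: 0% = Smad3 plus labelled peptide maximal FRET and 100% = peptide-only background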
Target sequence (P84022 whole entry, looked up): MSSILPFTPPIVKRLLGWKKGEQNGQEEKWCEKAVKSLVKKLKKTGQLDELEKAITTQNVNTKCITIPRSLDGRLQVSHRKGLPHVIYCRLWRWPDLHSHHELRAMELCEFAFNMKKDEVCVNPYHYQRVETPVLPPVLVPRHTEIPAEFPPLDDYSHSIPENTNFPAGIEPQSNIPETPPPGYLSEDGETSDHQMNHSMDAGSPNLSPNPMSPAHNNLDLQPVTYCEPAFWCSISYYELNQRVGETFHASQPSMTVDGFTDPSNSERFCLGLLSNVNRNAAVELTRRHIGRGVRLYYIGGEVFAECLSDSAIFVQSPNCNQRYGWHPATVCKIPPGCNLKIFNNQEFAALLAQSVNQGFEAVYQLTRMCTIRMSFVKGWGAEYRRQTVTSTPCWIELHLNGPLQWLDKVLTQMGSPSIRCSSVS
Active calls of the source: *; x = no result given; [ ] = dose if it differs, or a comment. Hits are enriched below; roughly 3.6% of the tested compounds scored in any of these assays.

SMILES	ERa SRC1 pot	Calb biofilm kill	ERb SRC1 inh	ERa coact inh	Smad3 FoxH1 inh
CCOC(=O)c1cc(-c2ccc(/C=N\n3cnnc3)o2)ccc1Cl	98	8	-9	-2	5
COC(=O)/C(=C\Nc1ccc(Cl)cc1Cl)NC(=O)c1ccccc1	100	-5	1	4	0
O=C(NCc1ccco1)c1cc2ccc(O)cc2oc1=O	91	4	72*	64*	10
Cc1nc(SCC(=O)Nc2c(C)nn(C)c2C)c2cnn(-c3ccccc3)c2n1	128	2	-16	2	3
Cc1ccc(-c2nn3c(-c4ccco4)nnc3c3ccccc23)cc1S(=O)(=O)NCC1CCCO1 (centres undefined)	218*	4	30	55*[fluorescence artefact?]	-4
COc1ccccc1-c1nc(-c2ccncc2)no1	118	3	-3	7	-12
CC(=O)Nc1ccc(-c2nnc(SCC(=O)Nc3ccc4c(c3)oc3ccccc34)n2C)cc1	103	7	25	43	0
O=C(Cc1ccc(S(=O)(=O)N2CCOCC2)s1)Nc1nc2c(s1)CCCC2	23	4	81*[fluorescence artefact?]	83*	4
COc1ccccc1C(=O)Nc1nc(-c2cccs2)c(NC(C)=O)s1	72	6	35	66*	-3
O=C(Nc1ccc2snnc2c1)N1CCN(c2ccccc2)CC1	627*[fluorescence artefact?]	8	-42	-21	1
N=C(N)CCNC(=O)[C@@H]1CCC(N)=N1	x	x	x	x	2
N#Cc1ccc(OC(=O)c2ccc(N=C(N)N)cc2)cc1	x	x	x	x	-2
NC(=O)c1sc2nc3c(c(-c4ccco4)c2c1N)CCC3	48	x	54*[fluorescence artefact?]	20	10
CSC1(SC2=NCCN2)SC2(NCCN2)S1	x	x	x	x	81*
COC(=O)CC[C@@H](C)[C@@H]1CC[C@@H]2[C@H]3CC[C@H]4C[C@@H](O)CC[C@]4(C)[C@@H]3CC[C@]21C	x	x	x	x	37
CN1C(=O)COc2ccc(C(=O)c3oc4ccccc4c3-c3cnc4c(c3)COc3ccccc3-4)cc21	317*[fluorescence artefact?]	4	21	16	-21
O=C(CSc1nnc(-c2cccnc2)o1)c1cc2ccccc2oc1=O	221*	-2	3	-4	-19
CCn1c(=O)cc(OCC(=O)Nc2ccc(C)cn2)c2ccccc21	81	-2	-2	1	7
COc1ccc(-c2nnc(SCC(=O)c3[nH]c(C)c(C(C)=O)c3C)o2)cc1	275*	6	32	22	-1
O=C(CCc1ccc(S(=O)(=O)N2CCOCC2)cc1)NCCCN1CCCC1=O	94	3	58*[fluorescence artefact?]	22	-1
CCc1cc2cc(C(=O)Nc3ccccc3F)sc2s1	152	0	-1	-25	-12
CC(C)CCNC(=O)C(c1cccnc1)N(CCc1ccccc1)C(=O)Cn1nnc2ccccc21 (centres undefined)	118	11	-7	-4	55*
O=C1C2C3c4ccccc4C(c4ccccc43)C2C(=O)N1CN1CCOCC1 (centres undefined)	144	2	-1	2	5
CCCOCC1CC2(SC(=Nc3ccc(C)cc3)NC2=O)C(=O)O1 (centres undefined)	106	8	69*[fluorescence artefact?]	-6	0
Cc1noc(C)c1COC(=O)c1cccnc1SCC(=O)Nc1ccc2c(c1)OCO2	110	7	-6	4	51*
SMILES	ERa SRC1 pot	Calb biofilm kill	ERb SRC1 inh	ERa coact inh	Smad3 FoxH1 inh
COc1ccc(C(=O)/C=C\N2CCOCC2)cc1	106	-1	-6	2	-8
O=C(c1ccc(NC2=NC3CS(=O)(=O)CC3S2)cc1)N1CCc2ccccc2C1 (centres undefined)	90	29*	-7	-1	-3
CN(C)CCCN1c2ccccc2Sc2cnccc21	x	x	x	x	33
COc1ccc(NC(=O)CSc2nnc(-c3cccs3)n2-c2ccccc2)cc1	323*[fluorescence artefact?]	7	4	16	-81
CC(=O)Nc1cccc(NC(=O)CCc2ccccc2)c1	101	6	-5	9	-11
CSCCC(NC(=O)c1ccco1)C(=O)OCC(=O)Nc1sccc1C#N (centres undefined)	43	1	54*	56*[fluorescence artefact?]	-2
CCCCc1ccc(NC(=O)N[C@H](C(=O)O)C(C)CC)cc1 (some centres undefined)	101	5	-7	14	9

Source: PubChem (several laboratories)
